Measured values as given in PubChem BioAssay (EPA / NIEHS).
Results filed as inconclusive are left out. The source made the active and inactive calls. The calls were made as follows, unless noted: active = hit-call score of the fitted dose curve at least 0.9, where 1 is the maximum; inconclusive = response in the unintended direction; inactive = score below 0.9.

What was measured:
[1] = target: Estrogen receptor (Homo sapiens) (UniProt P03372); experiment: OT_ERa_GFPERaERE_0480: Odyssey Thera (OT) 8-hour HeLa Transcription Induction Assay for Estrogen Receptor (AID 2283381; active = hit-call score of the fitted dose curve at least 0.9, where 1 is the maximum; inactive = score below 0.9)
Procedure, shortened: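 An 8 h HeLa transcription-induction format with a GFP reporter under ERE control, read by fluorescence microscopy; single endpoint fitted positively with DMSO as baseline.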

[2] = target: Estrogen receptor (Homo sapiens) (UniProt P03372); experiment: OT_ERa_GFPERaERE_0120: Odyssey Thera (OT) 2-hour HeLa Transcription Induction Assay for Estrogen Receptor (AID 2283382)
Procedure, shortened: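 Two-hour compound treatment of HeLa cells preceded microscopy imaging of an inducible fluorescent reporter. Image-based quantification gave one endpoint, analysed for signal increase relative to DMSO controls.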

[3] = target: Bile acid receptor (Homo sapiens) (UniProt Q96RI1); experiment: OT_FXR_FXRSRC1_0480: Odyssey Thera (OT) 8-hour HEK293T Protein-Complementation Assay for Farnesoid X receptor/SRC-1 Co-activator (AID 2283383)
Procedure, shortened: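 Readings were taken 8 h after dosing HEK293T cells in a split-reporter complementation format pairing FXR with SRC-1. Increased fluorescence relative to DMSO-treated wells defined activity.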

[4] = target: Bile acid receptor (Homo sapiens) (UniProt Q96RI1); experiment: OT_FXR_FXRSRC1_1440: Odyssey Thera (OT) 24-hour HEK293T Protein-Complementation Assay for Farnesoid X receptor/SRC-1 Co-activator (AID 2283384)
Procedure, shortened: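 Single endpoint, analysed for increased fluorescence against DMSO controls. HEK293T cells carrying FXR and SRC-1 linked to complementary reporter halves were exposed to chemicals for 24 h before reading.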

[5] = target: Retinoic acid receptor RXR-alpha (Homo sapiens) (UniProt P19793); experiment: OT_NURR1_NURR1RXRa_1440: Odyssey Thera (OT) 24-hour HEK293T Protein Complementation Assay for Nurr1/retinoid X receptor (RXR) (AID 2283386)
Procedure, shortened: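 Cell-based binding reporter: HEK293T cells, 24 h exposure, fluorescence-detected fragment complementation, DMSO as baseline.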

[6] = target: Peroxisome proliferator-activated receptor gamma (Homo sapiens) (UniProt P37231); experiment: OT_PPARg_PPARgSRC1_0480: Odyssey Thera (OT) 8-hour Protein-Complementation Assay for Peroxisome Proliferator-activated Receptor Gamma / SRC-1 Co-activator (AID 2283387);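 also: nuclear to cytoplasmic split Venus YFP fluorescence ratio reporting PPARg SRC-1 interaction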
Procedure, shortened: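 Read-out: 488 nm N/C fluorescence ratio from complemented Venus YFP fragments, ≥350 cells per image, gain-of-signal fitted against DMSO baseline. Fusions of PPARg/SRC-1 with IFP1/IFP2 expressed transiently in HEK293T; compounds applied 8 h.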

[7] = CEETOX_H295R_11DCORT: CeeTox H295R High-throughput Steroidogenesis Assay for 11-Deoxycortisol (11DCORT) (AID 2283432; active = hit-call score of the fitted dose curve at least 0.9, where 1 is the maximum; inactive = score below 0.9;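 as to AC50: 11-deoxycortisol secreted into the medium measured by LC-MS/MS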); conditions: actives raise or lower the signal
Procedure, shortened: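 H295R cells; 10 uM forskolin prestim 48 h; compound in 0.1% DMSO 48 h; media extracted with MTBE; 11-deoxycortisol by LC-MS/MS, 7-point standard curve; gain/loss vs DMSO baseline; viability by MTT in same wells.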

[8] = CEETOX_H295R_OHPREG: CeeTox H295R High-throughput Steroidogenesis Assay for OH-Pregnenolone (OHPREG) (AID 2283434; active = hit-call score of the fitted dose curve at least 0.9, where 1 is the maximum; inactive = score below 0.9); conditions: actives raise or lower the signal
Procedure, shortened: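 Secreted 17alpha-hydroxypregnenolone measured by HPLC-MS/MS after liquid-liquid extraction. Human adrenal H295R cells received 48 h forskolin (10 uM) stimulation before 48 h chemical exposure at 0.1% final DMSO; MTT viability in same wells; bidirectional fit against DMSO.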

[9] = target: Retinoic acid receptor RXR-alpha (Homo sapiens) (UniProt P19793); experiment: OT_NURR1_NURR1RXRa_0480: Odyssey Thera (OT) 8-hour HEK293T Protein Complementation Assay for Nurr1/retinoid X receptor (RXR) (AID 2283385)
Procedure, shortened: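 Gain in fluorescent complementation signal over DMSO, measured 8 hours after chemical dosing of human kidney HEK293T cells, indicated enhanced Nurr1–RXRα association.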

[10] = target: Peroxisome proliferator-activated receptor gamma (Homo sapiens) (UniProt P37231); experiment: OT_PPARg_PPARgSRC1_1440: Odyssey Thera (OT) 24-hour Protein-Complementation Assay for Peroxisome Proliferator-activated Receptor Gamma/ SRC-1 Co-activator (AID 2283388);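 also: nuclear to cytoplasmic ratio of reconstituted Venus YFP fluorescence in fixed imaged cells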
Procedure, shortened: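 Readout is the 488 nm N/C fluorescence ratio from fixed, Draq5-stained HEK293T cells after 24 h compound exposure. Cells carried transiently transfected PPARg and SRC-1 fused to Venus fragments, transfected 48 h before treatment.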

Sequence of Retinoic acid receptor RXR-alpha (Homo sapiens) (P19793 whole entry, looked up, the tested form may be a part): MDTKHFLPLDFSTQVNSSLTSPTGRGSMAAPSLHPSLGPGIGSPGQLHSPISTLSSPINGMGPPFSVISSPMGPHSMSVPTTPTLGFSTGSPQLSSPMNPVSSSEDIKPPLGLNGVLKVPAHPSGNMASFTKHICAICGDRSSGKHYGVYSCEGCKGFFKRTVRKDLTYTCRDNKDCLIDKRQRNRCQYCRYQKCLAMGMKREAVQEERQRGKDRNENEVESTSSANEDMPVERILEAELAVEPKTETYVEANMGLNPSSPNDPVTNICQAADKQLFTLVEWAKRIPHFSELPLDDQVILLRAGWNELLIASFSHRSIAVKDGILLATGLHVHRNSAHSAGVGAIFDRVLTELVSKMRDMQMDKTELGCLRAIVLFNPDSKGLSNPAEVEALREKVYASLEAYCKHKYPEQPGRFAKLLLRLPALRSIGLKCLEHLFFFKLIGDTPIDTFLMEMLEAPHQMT
Sequence of Estrogen receptor (Homo sapiens) (P03372 whole entry, looked up): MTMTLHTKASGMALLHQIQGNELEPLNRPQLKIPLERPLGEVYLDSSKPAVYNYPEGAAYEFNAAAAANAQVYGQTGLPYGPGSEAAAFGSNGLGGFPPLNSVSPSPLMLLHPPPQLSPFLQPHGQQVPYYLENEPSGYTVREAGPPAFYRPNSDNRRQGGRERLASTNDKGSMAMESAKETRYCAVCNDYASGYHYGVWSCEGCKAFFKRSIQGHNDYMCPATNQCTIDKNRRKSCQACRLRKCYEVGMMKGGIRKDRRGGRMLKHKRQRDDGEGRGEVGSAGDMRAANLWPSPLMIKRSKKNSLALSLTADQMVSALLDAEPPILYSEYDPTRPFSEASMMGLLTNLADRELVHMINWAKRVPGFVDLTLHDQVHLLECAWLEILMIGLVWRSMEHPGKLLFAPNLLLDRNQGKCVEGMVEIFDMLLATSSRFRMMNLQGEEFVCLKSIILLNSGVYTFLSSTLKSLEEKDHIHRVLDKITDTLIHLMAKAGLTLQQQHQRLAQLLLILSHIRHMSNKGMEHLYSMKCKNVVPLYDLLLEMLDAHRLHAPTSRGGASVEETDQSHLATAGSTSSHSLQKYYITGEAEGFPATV
Sequence of Bile acid receptor (Homo sapiens) (Q96RI1 whole entry, looked up): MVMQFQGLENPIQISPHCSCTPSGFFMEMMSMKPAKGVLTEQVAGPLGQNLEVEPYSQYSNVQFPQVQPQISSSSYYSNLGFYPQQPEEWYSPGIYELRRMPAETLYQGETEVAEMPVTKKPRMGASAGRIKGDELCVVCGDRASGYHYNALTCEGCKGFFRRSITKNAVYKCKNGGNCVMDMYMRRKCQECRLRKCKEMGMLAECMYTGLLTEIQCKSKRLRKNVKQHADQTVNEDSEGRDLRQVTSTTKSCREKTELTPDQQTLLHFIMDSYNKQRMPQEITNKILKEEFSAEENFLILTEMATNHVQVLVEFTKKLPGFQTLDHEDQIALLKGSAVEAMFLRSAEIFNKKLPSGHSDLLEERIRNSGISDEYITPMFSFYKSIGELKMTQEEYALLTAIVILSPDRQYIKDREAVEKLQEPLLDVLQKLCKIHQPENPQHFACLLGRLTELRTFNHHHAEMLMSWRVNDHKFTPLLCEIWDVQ
Sequence of Peroxisome proliferator-activated receptor gamma (Homo sapiens) (P37231 whole entry, looked up, the tested form may be a part): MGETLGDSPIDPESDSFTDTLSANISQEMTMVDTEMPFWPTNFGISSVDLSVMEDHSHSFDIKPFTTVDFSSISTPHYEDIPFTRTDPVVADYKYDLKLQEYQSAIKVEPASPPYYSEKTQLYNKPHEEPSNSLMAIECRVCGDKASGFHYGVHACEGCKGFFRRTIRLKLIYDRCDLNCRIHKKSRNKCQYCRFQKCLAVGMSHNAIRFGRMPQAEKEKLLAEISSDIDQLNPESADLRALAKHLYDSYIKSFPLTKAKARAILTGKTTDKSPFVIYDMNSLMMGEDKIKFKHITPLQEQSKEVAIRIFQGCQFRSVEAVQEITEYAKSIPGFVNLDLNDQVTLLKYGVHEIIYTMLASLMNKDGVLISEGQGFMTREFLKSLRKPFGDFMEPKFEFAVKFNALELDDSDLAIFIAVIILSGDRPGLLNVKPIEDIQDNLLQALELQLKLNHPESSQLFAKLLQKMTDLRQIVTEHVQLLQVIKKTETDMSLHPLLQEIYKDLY

SMILES	outcome [1]	outcome [2]	outcome [3]	outcome [4]	outcome [5]	outcome [6]	outcome [7]	outcome [8]	outcome [9]	outcome [10]	AC50 [7]	AC50 [8]
COC(=O)NC(=S)Nc1ccccc1NC(=S)NC(=O)OC	inactive	inactive	inactive	inactive	inactive	inactive	inactive	inactive				
COCC(C)N(C(=O)CCl)c1c(C)csc1C (centres undefined)	inactive	inactive	inactive		inactive	inactive			inactive			
CC(C)N1C(=O)c2ccccc2NS1(=O)=O	inactive	inactive				inactive				inactive		
CC1(C)CCC(=Cc2ccc(Cl)cc2)C1(O)Cn1cncn1 (centres undefined)	inactive	inactive			inactive	inactive	inactive	inactive		inactive		
CCOc1nc(C(Cl)(Cl)Cl)ns1	inactive	inactive			inactive	inactive		inactive	inactive	inactive		
CC(C)(C)C(=O)C(Oc1ccc(Cl)cc1)n1cncn1 (centres undefined)	inactive	inactive				inactive			inactive		58.9 µM (active)	21.6 µM (active)
N#CN=C1SCCN1Cc1ccc(Cl)nc1	inactive	inactive				inactive	inactive		inactive			50 µM (active)
O=C1C2CC=CCC2C(=O)N1SC(Cl)(Cl)Cl (centres undefined)	inactive	inactive				inactive		inactive				
CC(C)Nc1nc(Cl)nc(NC(C)C)n1	inactive	inactive			inactive	inactive		inactive				
Nc1cnn(-c2ccccc2)c(=O)c1Cl	inactive	inactive			inactive	inactive	inactive	inactive		inactive		
CCN(CC)c1nc(C)cc(OP(=S)(OC)OC)n1	inactive	inactive			inactive	inactive	inactive	inactive	inactive	inactive		
Cc1cnc(C2=NC(C)(C(C)C)C(=O)N2)c(C(=O)O)c1 (centres undefined)	inactive	inactive			inactive	inactive			inactive	inactive		
CNC(=O)Oc1cccc2ccccc12	inactive			inactive				inactive	inactive			
Clc1nc(Cl)nc(Nc2ccccc2Cl)n1	inactive	inactive			inactive	inactive	inactive	inactive	inactive			
CN=C=S		inactive	inactive	inactive	inactive	inactive			inactive	inactive		
CCOc1nc(F)cc2nc(S(=O)(=O)Nc3c(Cl)cccc3Cl)nn12	inactive	inactive			inactive	inactive			inactive	inactive		
CCNP(=S)(OC)O/C(C)=C/C(=O)OC(C)C (centres undefined)	inactive	inactive			inactive	inactive			inactive		65.9 µM (active)	61.8 µM (active)
N#Cc1c[nH]cc1-c1cccc2c1OC(F)(F)O2	inactive	inactive			inactive	inactive				inactive		
COC(=O)c1c(C(F)F)nc(C(F)(F)F)c(C2=NCCS2)c1CC(C)C	inactive	inactive			inactive	inactive			inactive	inactive		

SMILES	outcome [1]	outcome [2]	outcome [3]	outcome [4]	outcome [5]	outcome [6]	outcome [7]	outcome [8]	outcome [9]	outcome [10]	AC50 [7]	AC50 [8]
CC(C)NC(=O)N1CC(=O)N(c2cc(Cl)cc(Cl)c2)C1=O	inactive	inactive				inactive						10.3 µM (active)
Nc1c(Cl)c(F)nc(OCC(=O)O)c1Cl	inactive	inactive			inactive	inactive				inactive		
CCOP(=S)(OCC)Oc1nc(Cl)n(C(C)C)n1	inactive	inactive				inactive	inactive	inactive				
OC(c1ccc(Cl)cc1)(c1ccc(Cl)cc1)C(Cl)(Cl)Cl	inactive	inactive				inactive				inactive		
COP(=S)(OC)SCn1nnc2ccccc2c1=O	inactive	inactive				inactive		inactive		inactive		
CN/C(=N\[N+](=O)[O-])NCc1cnc(Cl)s1	inactive	inactive			inactive	inactive		inactive	inactive			
CCOC(=O)C(C)OC(=O)c1cc(Oc2ccc(C(F)(F)F)cc2Cl)ccc1[N+](=O)[O-] (centres undefined)	inactive	inactive			inactive	inactive	inactive	inactive	inactive			
CC(C)C1(C)N=C(c2ncccc2C(=O)O)NC1=O (centres undefined)	inactive	inactive			inactive	inactive						
N#Cc1c(Cl)cccc1Cl	inactive	inactive			inactive	inactive	inactive	inactive	inactive			
COC(=O)NS(=O)(=O)c1ccc(N)cc1	inactive	inactive			inactive	inactive				inactive		
CCCC(=NOCC)C1=C(O)CC(CC(C)SCC)CC1=O (centres undefined)	inactive	inactive			inactive	inactive	inactive	inactive	inactive	inactive		
CC(C)Oc1cccc(NC(=O)c2ccccc2C(F)(F)F)c1	inactive	inactive			inactive	inactive		inactive	inactive		28.9 µM (active)	
CC1(C)C(C=C(Cl)Cl)C1C(=O)OC(C#N)c1cccc(Oc2ccccc2)c1 (centres undefined)	inactive	inactive			inactive	inactive	inactive	inactive	inactive			
COc1cc(Cl)c(OC)cc1Cl	inactive	inactive			inactive	inactive	inactive	inactive	inactive	inactive		
CCCCC(C#N)(Cn1cncn1)c1ccc(Cl)cc1 (centres undefined)	inactive	inactive				inactive			inactive		51 µM (active)	7.87 µM (active)
CC1(C)CON(Cc2ccccc2Cl)C1=O	inactive	inactive			inactive	inactive		inactive	inactive	inactive		
Cc1cc(C)nc(Nc2ccccc2)n1	inactive	inactive			inactive	inactive				inactive		
O=C(Nc1ccccc1-c1ccc(Cl)cc1)c1cccnc1Cl	inactive	inactive			inactive	inactive	inactive	inactive	inactive			
CCSC(=O)N1CCCCCC1	inactive	inactive			inactive	inactive		inactive		inactive		
